Measured values: PubChem BioAssay AID1159580 (chemical genetic matrix, 2015)
Among all 5,500 compounds or so, about 2,000 (36%) were called active. Not shown: some 18% with an inconclusive outcome. Cut-off read from the data, not from the text of the source: active = normalized growth mostly below about 0.91 (no sharp cut-off); inconclusive = no clear call, values can overlap the other calls; inactive = mostly above about 0.92. This is one part of the list.

Experiment: chemical genetic growth profiling, strain panel (AID 1159580);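 note: tested at 20 µM; growth read once vehicle control cultures reached saturation at 30 °C; 1 = growth at the plate median or of vehicle wells; lower values mean less growth of the strain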
Details: growth OD
[1] = S. cerevisiae deletion strains, locus YAL040C, strain CLN3, hits give low values
[2] = S. cerevisiae deletion strains, locus YDR363W, strain ESC2, hits give low values
[3] = S. cerevisiae deletion strains, locus YER002W, strain NOP16, hits give low values
[4] = S. cerevisiae deletion strains, locus YGR078C, strain PAC10, hits give low values
[5] = S. cerevisiae deletion strains, locus YJR075W, strain HOC1, hits give low values
[6] = S. cerevisiae deletion strains, locus YNL153C, strain GIM3, hits give low values
[7] = S. cerevisiae deletion strains, locus YNL175C, strain NOP13, hits give low values
[8] = S. cerevisiae deletion strains, locus YNL197C, strain WHI3, hits give low values
[9] = S. cerevisiae deletion strains, locus YNL224C, strain SQS1, hits give low values
[10] = S. cerevisiae deletion strains, locus YOR083W, strain WHI5 (second series), hits give low values
[11] = S. cerevisiae deletion strains, locus YPL241C, strain CIN2, hits give low values
[12] = S. cerevisiae deletion strains, locus YAL013W, strain DEP1, hits give low values
[13] = S. cerevisiae deletion strains, locus YMR263W, strain SAP30, hits give low values
[14] = S. cerevisiae deletion strains, locus YPL055C, strain LGE1, hits give low values

Measured: normalized growth

COc1cc2c(cc1OC)-c1cc(=Nc3c(C)cc(C)cc3C)n(C)c(=O)n1CC2
inactive: [1] 0.995 | S. cerevisiae deletion strains, locus YCL061C, strain MRC1 (second series), hits give low values 0.998 | [2] 1 | [3] 1.02 | [4] 1.01 | [5] 0.97 | S. cerevisiae deletion strains, locus YMR307W, strain GAS1, hits give low values 0.998 | [6] 0.999 | [7] 0.996 | [8] 1.01 | [9] 1.01 | [10] 1.02 | [11] 0.993

c1cc(C2CCCCC2)ccc1C1CCCCC1
inactive: [12] 1.01 | S. cerevisiae deletion strains, locus YBR229C, strain ROT2, hits give low values 1 | S. cerevisiae deletion strains, locus YCL061C, strain MRC1, hits give low values 0.965 | S. cerevisiae deletion strains, locus YDL101C, strain DUN1, hits give low values 0.968 | S. cerevisiae deletion strains, locus YDR150W, strain NUM1, hits give low values 0.958 | S. cerevisiae deletion strains, locus YEL061C, strain CIN8, hits give low values 1.01 | [4] 0.982 | S. cerevisiae deletion strains, locus YHR030C, strain SLT2, hits give low values 0.878 | S. cerevisiae deletion strains, locus YHR087W, strain rtc3, hits give low values 1.04 | S. cerevisiae deletion strains, locus YJR043C, strain POL32, hits give low values 1 | [5] 1.03 | S. cerevisiae deletion strains, locus YLR039C, strain RIC1, hits give low values 1.05 | S. cerevisiae deletion strains, locus YLR058C, strain SHM2 (second series), hits give low values 1.02 | S. cerevisiae deletion strains, locus YLR085C, strain ARP6, hits give low values 1.04 | S. cerevisiae deletion strains, locus YLR262C, strain YPT6, hits give low values 1.04 | S. cerevisiae deletion strains, locus YML094W, strain GIM5, hits give low values 1.02 | S. cerevisiae deletion strains, locus YMR219W, strain ESC1, hits give low values 1.04 | [13] 1 | [6] 0.983 | S. cerevisiae deletion strains, locus YNL298W, strain CLA4 (second series), hits give low values 0.987 | S. cerevisiae deletion strains, locus YNL322C, strain KRE1, hits give low values 1.01 | S. cerevisiae deletion strains, locus YNR030W, strain Alg12, hits give low values 0.967 | S. cerevisiae deletion strains, locus YOL006C, strain TOP1, hits give low values 0.893 | [14] 1.05 | [11] 1 | S. cerevisiae deletion strains, locus YPR135W, strain CTF4, hits give low values 1.05 | S. cerevisiae strains, strain wild type, hits give low values 0.973

CC(=O)NBr
inactive: [12] 1.02 | [1] 0.995 | [2] 1.01 | [3] 1.01 | [4] 1.01 | [13] 1 | S. cerevisiae deletion strains, locus YNL128W, strain TEP1, hits give low values 1.01 | [7] 1.01 | [8] 0.997 | [9] 1.01 | [10] 1.01 | [14] 0.999
